LYPLA1 counter: blocks human lysophospholipase 1, a PME1 counter-screen | O75608 | recombinant LYPLA1, FP-Rh probe fluorescence polarization | inhibition, % at 5.9 µM | hit rate 0.16% among 320,000 | AID 2174;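 active = inhibition above the mean of all tested compounds plus 3 SD, set per campaign, cut at about 14% in these data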;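 note: inhibitors block serine hydrolase probe labeling of LYPLA1 so polarization falls; 0% = enzyme with DMSO and 100% = wells lacking LYPLA1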
PME-1 inh: PME-1 (human) inhibition. recombinant PME-1, FP-Rh probe fluorescence polarization. inhibition, % at 5.9 µM. hit rate 0.53% among 320,000. AID 2130;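 active = inhibition above the campaign mean of all compounds plus 3 SD, cut at about 26% in these data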;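 note: competitive labeling of PME-1 active site by serine hydrolase directed probe; 0% = PME-1 with DMSO and 100% = wells lacking PME-1 enzyme; inhibitors block probe labeling so polarization falls and inhibition rises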
PAD4 FP inh: PAD4 (human) enzyme inhibition | Q9UM07 | recombinant PAD4, RCA probe fluorescence polarization | inhibition, % at 6.36 µM | hit rate 0.41% among 330,000;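 active = percent inhibition above a cutoff equal to the mean of all tested compounds plus 3 SD, cut at about 15% in these data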;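 note: 0% = PAD4 with RCA probe and DMSO and 100% = probe without PAD4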
Target sequence (Q9UM07 whole entry, looked up): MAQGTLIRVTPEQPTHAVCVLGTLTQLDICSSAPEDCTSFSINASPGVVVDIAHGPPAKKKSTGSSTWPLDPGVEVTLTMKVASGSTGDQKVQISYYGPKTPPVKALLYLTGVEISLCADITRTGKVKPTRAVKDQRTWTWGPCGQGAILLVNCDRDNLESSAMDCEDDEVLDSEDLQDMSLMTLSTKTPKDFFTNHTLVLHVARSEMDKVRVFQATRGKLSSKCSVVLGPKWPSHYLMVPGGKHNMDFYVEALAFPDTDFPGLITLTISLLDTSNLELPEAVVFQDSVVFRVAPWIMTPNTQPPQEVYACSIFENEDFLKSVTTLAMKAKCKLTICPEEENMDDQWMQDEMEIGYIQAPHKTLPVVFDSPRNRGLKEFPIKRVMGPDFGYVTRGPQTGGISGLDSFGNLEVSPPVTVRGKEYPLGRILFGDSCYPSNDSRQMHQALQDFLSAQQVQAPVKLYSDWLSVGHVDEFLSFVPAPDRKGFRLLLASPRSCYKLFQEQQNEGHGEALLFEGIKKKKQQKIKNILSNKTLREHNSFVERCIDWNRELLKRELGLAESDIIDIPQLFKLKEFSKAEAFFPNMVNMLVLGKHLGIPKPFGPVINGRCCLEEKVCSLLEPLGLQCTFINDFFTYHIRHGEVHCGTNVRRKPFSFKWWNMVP
GSTO1 inh: counter-screen for RBBP9 inhibitors: inhibitors of human GSTO1; recombinant GSTO1, activity-based probe fluorescence polarization; inhibition, % at 5.96 µM; hit rate 1.1% among 300,000;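 active = inhibition above the campaign mean inhibition plus 3 SD, cut at about 35% in these data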;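 note: 0% = GSTO1-1 with DMSO and 100% = wells lacking GSTO1-1 enzyme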
LYPLA2 counter: LYPLA2 (human) inhibition in PME1 counter-screen; hit rate 0.38% among 320,000; inhibition, % at 5.9 µM; O95372; recombinant LYPLA2, FP-Rh probe fluorescence polarization;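 active = inhibition above the screen-wide mean plus 3 SD, limit set per campaign, cut at about 26% in these data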;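 note: 0% = LYPLA2 with DMSO and 100% = wells lacking LYPLA2 enzyme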
Fam108B inh: blocks mouse Fam108B hydrolase in RBBP9 counter-screen. recombinant Fam108B, FP-Rh probe fluorescence polarization. inhibition, % at 9.51 µM. hit rate 0.33% among 300,000. AID 1947;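 active = inhibition above the screen mean inhibition plus 3 SD, computed separately per campaign, cut at about 18% in these data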;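 note: inhibitors lower polarization as less probe binds the enzyme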
Fam108b confirm: confirmation of mouse Fam108b serine hydrolase inhibitors. shares compounds with Fam108B inh. recombinant Fam108b, FP-Rh probe fluorescence polarization. inhibition, % at 9.51 µM. hit rate 44% among 930. AID 1978;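 active = inhibition above a limit from the primary screen, the mean over all compounds plus 3 SD, cut at about 19% in these data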;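 note: 0% = median of active Fam108b wells and 100% = catalytically dead S170A mutant; inhibitors free the probe so polarization falls as inhibition rises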
Fam108b ABPP HTS: mouse ABHD17B inhibition | shares compounds with Fam108B inh | recombinant Fam108b, gel-based ABPP, fluorophosphonate probe | inhibition, % at 20 µM | hit rate 44% among 260 | AID 588649; in the data active = inhibition above about 40%
GSTO1 confirm: GSTO1 (human) inhibition, confirmation | shares compounds with GSTO1 inh | recombinant GSTO1, probe fluorescence polarization | inhibition, % at 5.96 µM | hit rate 54% among 2,400 | AID 2176;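 active = inhibition above the primary screen's cutoff, its mean inhibition plus 3 SD, cut at about 35% in these data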;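 note: loss of polarization as inhibitors block binding of rhodamine sulfonate ester activity probe; 0% = GSTO1 with DMSO and 100% = wells lacking GSTO1 enzyme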
LYPLA2 conf: LYPLA2 (human) inhibition, confirmation counter-screen. hit rate 72% among 1,100. inhibition, % at 5.9 µM. recombinant LYPLA2, FP-Rh probe fluorescence polarization. AID 2232. shares compounds with LYPLA2 counter;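 active = mean inhibition across replicates above the hit cutoff set in the primary screen, cut at about 26% in these data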;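 note: blocked labeling of the enzyme by serine hydrolase FP-Rh probe lowers polarization; 0% = enzyme with DMSO and 100% = wells lacking LYPLA2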
PAD4 FP conf: PAD4 (human) inhibition, confirmed | shares compounds with PAD4 FP inh | recombinant PAD4, RCA probe fluorescence polarization | inhibition, % at 6.36 µM | hit rate 28% among 1,200 | AID 488796;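 active = mean inhibition across replicates above the hit cutoff set by the earlier primary screen, cut at about 15% in these data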;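 note: inhibitors block active-site labeling by the probe so polarization falls; 0% = PAD4 with probe and DMSO and 100% = probe without PAD4 enzyme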
Active calls of the source: *; nt = no result shown; ! = repeats disagree. Rows were chosen to be rich in hits. Some 1.8% of all compounds tested hit in one or more screens of this group.

SMILES	LYPLA1 counter	PME-1 inh	PAD4 FP inh	GSTO1 inh	LYPLA2 counter	Fam108B inh	Fam108b confirm	GSTO1 confirm	others
CC(C)c1ccc(-n2c(O)c(C=NCCN3CCNCC3)c(=O)[nH]c2=S)cc1	-4	4	-1	2	-3	-5	nt	nt
COc1ccc(N2C(=O)NC(=O)/C(=C\c3ccc([N+](=O)[O-])s3)C2=O)cc1	-6	-5	-44	32	-3	16	nt	nt
CN(C)C1C(=O)C(C(N)=O)=C(O)C2(O)C(=O)C3=C(O)c4c(O)cccc4C(C)(O)C3C(O)C12 (configuration not stated)	-2	-10	-3	68*	4	15	nt	42*
O=c1[nH]c2ccccc2n1CCCN1CCC(n2c(=O)[nH]c3cc(Cl)ccc32)CC1	0	-1	6	3	4	19*	-4	nt
CCC(C)/C=C(C)/C=C/C1=CC2=C(Cl)C(=O)C(C)(OC(C)=O)C(=O)C2=CO1 (configuration not stated)	9	8	-2	43*	12	11	nt	40*
O=C(CCl)Nc1nccs1	0	0	-1	92*	-1	12	nt	99*
O=c1c2ccccc2nc(-c2ccoc2)n1-c1ccccc1Cl	-3	-1	-4	1	-3	0	nt	nt
S=P(NC1CCCCC1)(N1CC1)N1CC1	0	1	-5	5	4	-5	nt	nt
CCCCCn1c(N)c(C(=O)NCCN2CCOCC2)c2nc3ccccc3nc21	2	10	-3	4	-6	8	nt	nt
CCCCn1c(N)c(C(=O)NCc2cccs2)c2nc3ccccc3nc21	-3	8	2	61*	1	-1	nt	82*
CCOc1ccccc1-n1c(O)c(C=Nc2ccc(N(CC)CC)cc2)c(=O)[nH]c1=O	-1	5	38*	54*	-1	-1	nt	5	PAD4 FP conf=3
Cn1ccc(NC(=O)CCl)n1	4	-1	-2	62*	2	-2	nt	85*
COc1ccccc1N1CCN(Cc2cccc(OC)c2O)CC1	2	5	4	-1	5	5	nt	nt
Nc1c(C(=O)NCCCc2ccccc2)c2nc3ccccc3nc2n1Cc1cccs1	-2	2	-13	58*	0	34*	21*	-1
COC(=O)C1=C(c2cccc(C#N)c2)C[C@@H]2CC[C@H]1N2C(=O)NC1Cc2ccccc2C1	0	4	0	nt	2	nt	nt	nt
CC(C)OCCCNC(=O)c1c(N)n(CC2CCCO2)c2nc3ccccc3nc12 (configuration not stated)	0	-1	-4	24	-3	7	nt	nt
CC(=O)c1cn(Cc2ccccc2C#N)c2ccccc12	0	3	1	7	1	3	nt	nt
COc1c2c(cc3c1OCO3)CCN(C)C2	0	-4	0	7	1	-1	nt	nt
COC(=O)CC1=C(C(=O)OC)C2(C(=O)N(C)c3ccccc32)C(C#N)=C(N)O1 (configuration not stated)	-4	1	0	0	-1	-1	nt	nt
CN(C)[C@@H]1C(=O)C(C(N)=O)=C(O)[C@@]2(O)C(=O)C3=C(O)c4c(O)ccc(Cl)c4[C@@](C)(O)[C@H]3C[C@@H]12	2	1	-4	45*	12	-1	nt	nt
CNCCc1ccc(O)c(O)c1	-2	0	-5	73*	2	-1	nt	8
CCSC(=O)N1CCCCCC1	1	7	0	nt	-5	nt	nt	nt
NC(Cc1cc(O)c(O)cc1O)C(=O)O (configuration not stated)	-24	38*	-20	72*	3	80*	101*	nt	Fam108b ABPP HTS=50*
O=[N+]([O-])c1ccccc1Cl	-1	-2	-10	nt	-4	nt	nt	nt
CCN(CC)c1ccc(N=Cc2c(O)n(-c3ccccc3)c(=O)[nH]c2=O)cc1	1	0	18*	42*	1	0	nt	8	PAD4 FP conf=4
SMILES	LYPLA1 counter	PME-1 inh	PAD4 FP inh	GSTO1 inh	LYPLA2 counter	Fam108B inh	Fam108b confirm	GSTO1 confirm	others
CN(C)[C@@H]1C(=O)C(C(N)=O)=C(O)[C@@]2(O)C(=O)C3=C(O)c4c(O)cccc4[C@@](C)(O)[C@H]3[C@H](O)[C@@H]12	-3	-6	-4	61*	4	59*	67*!	69*	Fam108b ABPP HTS=0
COC(=O)C(O)(c1c[nH]c2ccccc12)C(F)(F)F (configuration not stated)	3	-4	-3	-6	1	1	nt	nt
CCCCn1c(NC(=O)c2ccco2)c(C(=O)OCC)c2nc3ccccc3nc21	7	19	55*	87*	13	49*	49*	87*	Fam108b ABPP HTS=35;PAD4 FP conf=14
COc1cccc(NC2=NCCCS2)c1	1	-1	0	1	4	-2	nt	nt
O=C(Cn1c2c(c(-c3ccccc3Cl)cc1=O)CCC2)N1CCC2(CC1)OCCO2	-1	-2	-4	3	5	5	nt	nt
CCCN1CCc2cccc3c2[C@H]1Cc1ccc(O)c(O)c1-3	-9	5	4	93*	-13	-1	nt	9
Cc1ccc(-n2c(O)c(C=NC3CCCC3)c(=O)[nH]c2=O)c(C)c1	-1	-7	-5	-2	7	1	nt	nt
CC(=O)c1ccc2c(c1)C1C(Cl)C(Sc3ccccc3[N+](=O)[O-])CC1C(C(=O)O)N2 (configuration not stated)	1	31*	-3	5	13	56*	5	nt
C=CC[C@@H](C)CC(=O)C(CCCN=[N+]=[N-])SOOc1ccccc1 (some centres not stated)	0	-1	-2	-2	2	0	nt	nt
COC(=O)C1=C(c2c(C)noc2C)C[C@@H]2CC[C@H]1N2C(=O)NCCNC(C)=O	-1	0	-4	nt	1	nt	nt	nt
